# Laboratory results reported in ChEMBL document CHEMBL3988442, “University of Dundee, Small-Polar-MMV Screening Library” (2021).
# Target: T1, Methionyl-tRNA synthetase, putative (Leishmania donovani (strain BPK282A1)) (UniProt E9BF75)
# T1 sequence (whole entry): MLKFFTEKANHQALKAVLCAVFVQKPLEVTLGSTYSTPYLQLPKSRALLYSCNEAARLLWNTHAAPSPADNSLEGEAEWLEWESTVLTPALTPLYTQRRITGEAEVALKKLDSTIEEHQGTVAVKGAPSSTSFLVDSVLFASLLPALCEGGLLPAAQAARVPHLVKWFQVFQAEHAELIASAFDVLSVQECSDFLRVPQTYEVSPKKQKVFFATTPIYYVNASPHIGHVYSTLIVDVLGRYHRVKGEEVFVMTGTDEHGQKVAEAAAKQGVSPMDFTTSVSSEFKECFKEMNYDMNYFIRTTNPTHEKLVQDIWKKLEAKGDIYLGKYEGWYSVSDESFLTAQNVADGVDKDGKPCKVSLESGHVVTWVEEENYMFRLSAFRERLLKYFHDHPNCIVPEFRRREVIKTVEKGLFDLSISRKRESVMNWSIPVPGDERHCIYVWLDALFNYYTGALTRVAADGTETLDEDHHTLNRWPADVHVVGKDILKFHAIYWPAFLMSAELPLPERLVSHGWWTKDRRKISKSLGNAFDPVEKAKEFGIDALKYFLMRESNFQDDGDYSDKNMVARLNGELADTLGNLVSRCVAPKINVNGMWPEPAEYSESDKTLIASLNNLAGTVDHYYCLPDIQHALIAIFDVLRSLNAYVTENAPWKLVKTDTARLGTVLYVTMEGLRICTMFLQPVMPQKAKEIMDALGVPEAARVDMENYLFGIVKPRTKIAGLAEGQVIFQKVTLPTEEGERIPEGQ
# Assay: Leishmania donovani Methionine tRNA synthetase (LdMetRS):v7. Dose response assay
# Type: functional
# Parameters: conc 80 nM, time 150 minutes
compound,measurement,setting,value
CS(=O)(=O)N1CCN(CC2OB(O)c3ccccc32)CC1 (stereo not given),PXC50,MAX_EFFECT 11.13207547,< 4
same,PXC50,MAX_EFFECT 15.06849315,< 4
O=C1CN(c2nc(-c3cccs3)nc3sc4c(c23)CCCC4)CCN1,PXC50,MAX_EFFECT 29.33333333,< 4
same,PXC50,MAX_EFFECT 31.74603175,< 4
CC(C)C[C@@H](COc1cccc(F)c1Oc1ccc(Cl)cc1)NS(C)(=O)=O,PXC50,MAX_EFFECT 6.609808102,< 4
same,PXC50,MAX_EFFECT 8.902691511,< 4
Cc1nc(N2CCCC(O)C2)c2c3c(sc2n1)CCCC3 (stereo not given),PXC50,MAX_EFFECT 9.649122807,< 4
same,PXC50,MAX_EFFECT 16.66666667,< 4
CCNc1cc(-c2ccccn2)nc(Nc2ccc(OC)cc2)n1,PXC50,MAX_EFFECT 22.3255814,< 4
same,PXC50,MAX_EFFECT 23.54312354,< 4
CC(=O)N1CCN(CC2OB(O)c3ccccc32)CC1 (stereo not given),PXC50,MAX_EFFECT 12.26415094,< 4
same,PXC50,MAX_EFFECT 15.06849315,< 4
Cc1nc(NC2CCCC2)c2c3c(sc2n1)CCCC3,PXC50,MAX_EFFECT 28.64583333,< 4
same,PXC50,MAX_EFFECT 30.70175439,< 4
CN(C)C(=O)C1CCN(c2cncc(-n3cccn3)n2)CC1,PXC50,MAX_EFFECT 5.700712589,< 4
same,PXC50,MAX_EFFECT 11.44366197,< 4
N[C@H](COc1cccc(F)c1Oc1ccc(Cl)cc1)Cc1ccccc1,PXC50,"BOTTOM 1.014480123, HILLSLOPE 1.236846962, MAX_EFFECT 63.97515528, TOP 100.0",4.22
same,PXC50,"BOTTOM 4.768215501, HILLSLOPE 2.241755438, MAX_EFFECT 75.26652452, TOP 100.0",4.22
CN1CCN(c2ccc3ccc(C(=O)N4CCCCO4)cn23)CC1,PXC50,MAX_EFFECT 12.20657277,< 4
same,PXC50,MAX_EFFECT 19.44444444,< 4
CC(=O)N[C@H](COc1cccc(F)c1Oc1ccc(Cl)cc1)CC(C)C,PXC50,MAX_EFFECT 3.105590062,< 4
same,PXC50,MAX_EFFECT 4.051172708,< 4
CCN1c2ccc(-c3cncn3CCCn3ccnc3C)cc2CC1C (stereo not given),PXC50,MAX_EFFECT 36.73469388,< 4
same,PXC50,MAX_EFFECT 44.48598131,< 4
Cc1nc(N[C@@H](Cc2ccccc2)C(=O)O)c2c3c(sc2n1)CCCC3,PXC50,MAX_EFFECT 23.48484848,< 4
same,PXC50,MAX_EFFECT 27.55102041,< 4
Cc1sc2nc(CCN)nc(N3CCS(=O)(=O)CC3)c2c1C,PXC50,MAX_EFFECT 6.266318538,< 4
same,PXC50,MAX_EFFECT 7.049608355,< 4
CN(C)C(=O)CNC(=O)c1ccc2ccc(N(C)CC3CC3)n2c1,PXC50,MAX_EFFECT 21.76870748,< 4
same,PXC50,MAX_EFFECT 29.90654206,< 4
CCc1nc(NCCCN(C)C)c2cc(C)sc2n1,PXC50,MAX_EFFECT 12.06030151,< 4
same,PXC50,MAX_EFFECT 14.98771499,< 4
Nc1noc2ccc(-c3cnc4ccc(NCCN5CCC(F)(F)CC5)nn34)cc12,PXC50,MAX_EFFECT 10.96491228,< 4
same,PXC50,MAX_EFFECT 13.23155216,< 4
CCc1ccc(CN(C)Cc2nc(N)c3c(C)c(C)sc3n2)cc1,PXC50,MAX_EFFECT 28.57142857,< 4
same,PXC50,MAX_EFFECT 30.4,< 4
Cc1sc2nc(-c3cccs3)nc(N(C)CC(=O)N3CCCC3)c2c1C,PXC50,MAX_EFFECT 37.40458015,< 4
same,PXC50,MAX_EFFECT 42.06549118,< 4
Cc1cc2c(NC3CCCCC3)nc(-c3cccnc3)nc2s1,PXC50,MAX_EFFECT 17.08542714,< 4
same,PXC50,MAX_EFFECT 19.41031941,< 4
CCc1cc2c(NC(C(=O)O)C(C)C)nc(C)nc2s1 (stereo not given),PXC50,MAX_EFFECT 5.866666667,< 4
same,PXC50,MAX_EFFECT 8.994708995,< 4
O=C1CC[C@@H](COc2cccc(F)c2Oc2ccc(Cl)cc2)N1,PXC50,MAX_EFFECT 7.462686567,< 4
same,PXC50,MAX_EFFECT 9.316770186,< 4
Cc1sc2nc(-c3cccs3)nc(N3CCNC(=O)C3)c2c1C,PXC50,MAX_EFFECT 4.8,< 4
same,PXC50,MAX_EFFECT 8.994708995,< 4
CO[C@H]1[C@@H]2CC[C@H]1CN(c1nc(C)nc3sccc13)C2,PXC50,MAX_EFFECT 8.838383838,< 4
same,PXC50,MAX_EFFECT 9.693877551,< 4
Nc1noc2ccc(-c3cnc4ccc(NC5CCOCC5)nn34)cc12,PXC50,MAX_EFFECT 17.30279898,< 4
same,PXC50,MAX_EFFECT 20.1754386,< 4
Cc1nnc(NCC2(c3ccccc3)CCOCC2)c(C#N)c1C,PXC50,MAX_EFFECT 7.981220657,< 4
same,PXC50,MAX_EFFECT 16.48148148,< 4
Cc1nc(NCCC(=O)NC(C)C)c2c3c(sc2n1)CCC3,PXC50,MAX_EFFECT -1.058201058,< 4
same,PXC50,MAX_EFFECT -2.133333333,< 4
CC(C)N1CCN(c2ccc3ccc(C(=O)NC4CCCC4)cn23)CC1,PXC50,"BOTTOM 0.093, HILLSLOPE 1.274308059, MAX_EFFECT 67.28971963, TOP 100.0",4.24
same,PXC50,"BOTTOM -1.582312145, HILLSLOPE 1.245531895, MAX_EFFECT 64.39909297, TOP 98.29335099",4.24
Cc1nc(NCC(C)(C)O)c2c3c(sc2n1)CCCC3,PXC50,MAX_EFFECT 11.84210526,< 4
same,PXC50,MAX_EFFECT 12.5,< 4
CCOC(=O)c1sc2nc(C)nc(NC3CCCCC3)c2c1C,PXC50,MAX_EFFECT 13.06532663,< 4
same,PXC50,MAX_EFFECT 16.95331695,< 4
